This note sets out measurements from PubChem BioAssay (NCI).

“And” between values parts separate entries of the source, which are not always exact repeats. Equal values may be shown once. This is part of a sample that, as a whole, favours compounds with a hit. Of some 83,000 tested, about 20% had one in any assay.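 How to read the values: 0–100, growth inhibition (40 = 60% inhibited); 0, no net growth; -100 to 0, cell death (-40 = 40% of starting cells died; -100 = all dead).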 The source made the active and inactive calls. The calls were made as follows: active = growth percent below 10; inactive = the rest.

Test systems include HCT-15 colon; HT29 colon; SNB-75 CNS; SNB-19 CNS; U251 CNS; PC-3 prostate; SK-MEL-5 melanoma; UACC-62 melanoma; LOX IMVI melanoma; SK-MEL-28 melanoma; SK-MEL-2 melanoma; EKVX NSCLC; SN12C renal; UO-31 renal; TK-10 renal; ACHN renal; CAKI-1 renal; A498 renal; CCRF-CEM leukemia; MOLT-4 leukemia.
Common to all, as to assay: NCI-60 one-dose screen, 48 h (100 = growth as untreated, 0 = no growth, -100 = all killed)
Settings in all cases: 10 µM unless noted

As to `O=C(Nc1cc(C(F)(F)F)cc(C(F)(F)F)c1)c1cc(Cl)ccc1O`, the growth in the assay with HCT-15 colon was -39.7% (active) and -24.9% (active); in the assay with HT29 colon it was 0.709% (active) and 1.2% (active); in the assay with SNB-75 CNS, -64.9% (active) and -39.3% (active); with SNB-19 CNS, 5.13% (active) and 12.9% (inactive); in the assay on U251 CNS, -5.01% (active) and -11.5% (active); in the assay with PC-3 prostate, 5.05% (active) and -0.956% (active). The growth in the assay with SK-MEL-5 melanoma was -70.3% (active); in the assay with UACC-62 melanoma it was -56% (active) and -42.8% (active); with LOX IMVI melanoma it was -62.1% (active) and -58.6% (active); in the assay on SK-MEL-28 melanoma it was -33.4% (active) and -22.4% (active); with SK-MEL-2 melanoma, -40.3% (active); in the assay on EKVX NSCLC it was 1.8% (active) and 3.4% (active). For the same compound, the growth is -4.82% (active) and -10.6% (active) in the assay with SN12C renal; -64.4% (active) and -19.6% (active) in the assay with UO-31 renal; -8.88% (active) and 5.69% (active) with TK-10 renal; -14% (active) and 2.27% (active) with ACHN renal; -20.5% (active) and -23.8% (active) with CAKI-1 renal; -44.7% (active) and -69.3% (active) with A498 renal. Moreover, the growth with CCRF-CEM leukemia was -12.3% (active) and -10.4% (active); in the assay with MOLT-4 leukemia, -38.9% (active) and -44.7% (active).
As to `COC(=O)c1nc(-c2ccc(C)cc2)oc1S(=O)(=O)c1ccc(Cl)cc1`, the growth with HCT-15 colon is 73.5% (inactive); in the assay on HT29 colon, 102% (inactive); in the assay on SNB-75 CNS it was 100% (inactive); with SNB-19 CNS, 96.4% (inactive); in the assay with U251 CNS it was 93.4% (inactive); in the assay with PC-3 prostate, 97% (inactive). Further, the growth is 96.5% (inactive) in the assay on SK-MEL-5 melanoma; 90.4% (inactive) with UACC-62 melanoma; 42.3% (inactive) with LOX IMVI melanoma; 99% (inactive) in the assay on SK-MEL-28 melanoma; 102% (inactive) in the assay with SK-MEL-2 melanoma; 108% (inactive) with EKVX NSCLC. Also, the growth in the assay on SN12C renal is 83.6% (inactive); in the assay with UO-31 renal it was 75.1% (inactive); in the assay on TK-10 renal, 93.5% (inactive); in the assay on ACHN renal, 80.4% (inactive); with CAKI-1 renal, 95% (inactive); in the assay on A498 renal, 113% (inactive). Besides, the figures for the growth with CCRF-CEM leukemia and in the assay with MOLT-4 leukemia were -15.8% (active) and -21% (active), respectively.
Regarding `S=c1nc(CS)[nH]c2ccccc12`, the growth in the assay on HCT-15 colon is 93.2% (inactive); in the assay with HT29 colon it was 101% (inactive); in the assay on SNB-75 CNS, 86.7% (inactive); with SNB-19 CNS, 92.5% (inactive); in the assay on U251 CNS it was 96.7% (inactive); in the assay on PC-3 prostate, 93.9% (inactive). The growth in the assay with SK-MEL-5 melanoma is 95.7% (inactive); in the assay with UACC-62 melanoma, 90.6% (inactive); with LOX IMVI melanoma, 91% (inactive); in the assay on SK-MEL-28 melanoma it was 105% (inactive); in the assay on SK-MEL-2 melanoma, 101% (inactive); with EKVX NSCLC, 84% (inactive). Also, the growth was 95.4% (inactive) in the assay with SN12C renal; 71.8% (inactive) in the assay with UO-31 renal; 161% (inactive) with TK-10 renal; 93.5% (inactive) with ACHN renal; 77.1% (inactive) in the assay on CAKI-1 renal; 53.2% (inactive) with A498 renal. Also, the growth in the assay on CCRF-CEM leukemia and with MOLT-4 leukemia was 102% (inactive) throughout.
Take `CCN(CC)CCOc1ccc(/C(=C(\Cl)c2ccccc2)c2ccccc2)cc1`: the growth in the assay on HCT-15 colon was -1.24% (active) and 0.736% (active); in the assay on HT29 colon, -46.7% (active) and 7.7% (active); in the assay on SNB-75 CNS it was 27.2% (inactive) and 31.5% (inactive); in the assay on SNB-19 CNS it was 52.4% (inactive) and 86.6% (inactive); in the assay with U251 CNS, 23.1% (inactive) and 72.8% (inactive); with PC-3 prostate it was 49.1% (inactive) and 91.3% (inactive). The growth is -97.4% (active) and -99.3% (active) with SK-MEL-5 melanoma; -54.2% (active) and 9.63% (active) in the assay on UACC-62 melanoma; -42.7% (active) and 85.4% (inactive) in the assay with LOX IMVI melanoma; -28% (active) and -41.1% (active) in the assay with SK-MEL-28 melanoma; 7.89% (active) with SK-MEL-2 melanoma; 47.7% (inactive) and 87.7% (inactive) with EKVX NSCLC. For the same compound, the growth is 54.8% (inactive) and 75.6% (inactive) in the assay on SN12C renal; 24% (inactive) and 66.4% (inactive) in the assay on UO-31 renal; 111% (inactive) in the assay with TK-10 renal; 52.8% (inactive) and 81.3% (inactive) with ACHN renal; 41.3% (inactive) and 69.9% (inactive) with CAKI-1 renal; 77.1% (inactive) with A498 renal. The growth is 28% (inactive) and 89% (inactive) in the assay on CCRF-CEM leukemia; 36.8% (inactive) and 91.6% (inactive) in the assay on MOLT-4 leukemia.
Regarding `Nc1nc(CSc2n[nH]c(N)n2)nc(Nc2ccccc2)n1`, the growth in the assay on HCT-15 colon is 94.2% (inactive); with HT29 colon, 106% (inactive); with SNB-75 CNS it was 82.2% (inactive); in the assay with SNB-19 CNS, 101% (inactive); in the assay on U251 CNS, 99.9% (inactive); in the assay on PC-3 prostate it was 101% (inactive). The growth with SK-MEL-5 melanoma was 101% (inactive); in the assay on UACC-62 melanoma, 91.9% (inactive); in the assay on LOX IMVI melanoma, 98.3% (inactive); in the assay with SK-MEL-28 melanoma, 100% (inactive); with SK-MEL-2 melanoma, 106% (inactive); with EKVX NSCLC it was 96.1% (inactive). For the same compound, the growth is 101% (inactive) in the assay on SN12C renal; 87.2% (inactive) with UO-31 renal; 99.1% (inactive) in the assay with TK-10 renal; 98.6% (inactive) with ACHN renal; 87.6% (inactive) in the assay on CAKI-1 renal; 89.3% (inactive) in the assay on A498 renal. Moreover, the results for the growth in the assay on CCRF-CEM leukemia and in the assay with MOLT-4 leukemia were 45.9% (inactive) and 107% (inactive), respectively.
On to `N#CC1C(=O)c2ccccc2C1c1ccccc1` (stereo not given), for which the growth was 101% (inactive) and 95.5% (inactive) with HCT-15 colon; 114% (inactive) and 110% (inactive) in the assay with HT29 colon; 89.5% (inactive) and 93.2% (inactive) in the assay with SNB-75 CNS; 97.1% (inactive) and 98.5% (inactive) in the assay with SNB-19 CNS; 98.6% (inactive) and 99.8% (inactive) in the assay with U251 CNS; 111% (inactive) and 116% (inactive) with PC-3 prostate. Moreover, the growth is 96.8% (inactive) and 103% (inactive) in the assay on SK-MEL-5 melanoma; 100% (inactive) and 101% (inactive) with UACC-62 melanoma; 91.5% (inactive) and 98.1% (inactive) in the assay with LOX IMVI melanoma; 107% (inactive) and 117% (inactive) in the assay with SK-MEL-28 melanoma; 103% (inactive) with SK-MEL-2 melanoma; 103% (inactive) with EKVX NSCLC. Further, the growth in the assay on SN12C renal was 101% (inactive) and 98.5% (inactive); in the assay on UO-31 renal, 74% (inactive) and 84.6% (inactive); in the assay on TK-10 renal, 109% (inactive) and 106% (inactive); in the assay on ACHN renal it was 108% (inactive) and 103% (inactive); with CAKI-1 renal it was 92.2% (inactive) and 93.6% (inactive); with A498 renal, 128% (inactive) and 99.1% (inactive). Also, the growth in the assay on CCRF-CEM leukemia is 98.2% (inactive) and 94.2% (inactive); in the assay on MOLT-4 leukemia it was 80.4% (inactive) and 83.3% (inactive).
